Measurements: PubChem BioAssay (NCATS)
Results filed as inconclusive are left out. Unless noted, calls follow the shape of the dose curve; as a rule, active = well fitted curve in either direction with a large enough effect (not every such curve was filed as active); inconclusive = small, poorly fitted or top-dose-only effect, or another doubt; inactive = flat fitted curve, though single readings scatter.

Tests used:
[1] = AP1 Signaling Pathway (AID 357); details: ME-180 AP-1-bla reporter, EGF-induced, beta-lactamase ratio, 5 h; at 17.2 µM (top of the series) unless noted;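 also: ME-180 reporter cells stimulated with EGF at its EC50 level; % is scaled to controls: 0 for no effect and ±100 for the full control effect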
In short: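 A ratiometric CCF4 readout (405 nm excitation; 460 and 530 nm emission) quantified AP-1-driven beta-lactamase in ME-180 cells after 5 h with compound and EC50 EGF; AC50 values were derived for activators and inhibitors.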

[2] = NFAT Signaling Pathway (AID 444); details: Jurkat NFAT-bla M1, carbachol, beta-lactamase ratio, 5 h; at 17.2 µM (top of the series) unless noted;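 also: carbachol stimulus at about its EC50 of 1 µM final; % is scaled to controls: 0 for no effect and ±100 for the full control effect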
In short: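 Read-out: CCF4 FRET ratio (460 nm/530 nm) after 1 h RT dye loading, used for %activity and AC50 from titration series. Cells: Jurkat NFAT-β-lactamase/M1 line, treated with compound plus 1 uM carbachol for 5 h, 37 °C.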

[3] = Stat Signaling Pathway (AID 446); details: ME-180 (cervical carcinoma) SIE beta-lactamase reporter, IL-6 stimulated, 5 h; at 17.2 µM (top of the series) unless noted;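 also: ME-180 cervical cancer cells given 40 pM IL-6 alongside compound; SIE-controlled beta-lactamase reporter measured as 460/530 nm FRET emission ratio; % is scaled to controls: 0 for no effect and ±100 for the full control effect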
In short: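 Emission at 460 and 530 nm (excitation 405 nm) reports SIE-controlled beta-lactamase in ME-180 cells. Cells received compound with 40 pM IL-6 for 5 hrs at 37 C; data scaled between 300 pM IL-6 and 125 nM JAK-inhibitor controls.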

[4] = target: Glucocorticoid receptor (Homo sapiens) (UniProt P04150); assay: GR-GFP Redistribution (AID 450;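 active = compounds whose dose series gives a full or clear partial fitted curve of increased nuclear translocation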; also: potency is read from the fitted curve at half-maximal effect)
Sequence of Glucocorticoid receptor (Homo sapiens) (P04150 whole entry, looked up): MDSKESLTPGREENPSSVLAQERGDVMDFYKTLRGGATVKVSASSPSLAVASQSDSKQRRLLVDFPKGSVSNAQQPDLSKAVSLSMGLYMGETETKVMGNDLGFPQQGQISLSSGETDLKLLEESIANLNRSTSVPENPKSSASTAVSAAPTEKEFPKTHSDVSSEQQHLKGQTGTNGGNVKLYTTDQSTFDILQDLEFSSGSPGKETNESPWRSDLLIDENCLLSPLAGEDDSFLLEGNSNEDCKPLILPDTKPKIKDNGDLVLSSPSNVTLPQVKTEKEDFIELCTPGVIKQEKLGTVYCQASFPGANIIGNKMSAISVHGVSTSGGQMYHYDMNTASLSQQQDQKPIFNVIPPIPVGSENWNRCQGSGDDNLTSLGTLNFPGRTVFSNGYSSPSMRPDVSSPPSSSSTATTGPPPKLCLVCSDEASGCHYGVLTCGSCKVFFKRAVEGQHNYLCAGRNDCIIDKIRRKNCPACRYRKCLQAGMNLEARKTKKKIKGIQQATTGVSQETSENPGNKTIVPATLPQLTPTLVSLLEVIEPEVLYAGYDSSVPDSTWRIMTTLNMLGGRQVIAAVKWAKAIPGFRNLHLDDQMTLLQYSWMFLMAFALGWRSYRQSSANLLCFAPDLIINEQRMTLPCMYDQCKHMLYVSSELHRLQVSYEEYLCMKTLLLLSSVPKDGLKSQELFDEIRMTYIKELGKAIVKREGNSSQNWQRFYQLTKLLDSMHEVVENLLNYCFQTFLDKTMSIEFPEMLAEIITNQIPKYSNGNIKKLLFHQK

O=C(O)CCSc1ccc2ccccc2n1
inactive: activity change, negative = inhibition [1] 14.9% | activity change, negative = inhibition [2] 11.5% | activity, negative = inhibition [3] 0.928% | Potency [4] > 20.6 µM

CCOC(=O)C1(c2nc(N)cs2)COC(=O)C1 (centres undefined)
inactive: activity change, negative = inhibition [1] 6.34% | activity change, negative = inhibition [2] -1.85% | activity, negative = inhibition [3] 2.25% | Potency [4] > 20.6 µM

CCOCc1nc(N)[nH]c(=O)c1Cc1ccc(OC(C)C)cc1
inactive: activity change, negative = inhibition [1] 1.48% | activity change, negative = inhibition [2] 13.9% | activity, negative = inhibition [3] 9.73% | Potency [4] > 20.6 µM

CC(O)Cn1ccccc1=N (centres undefined)
inactive: activity change, negative = inhibition [1] -4.75% | activity change, negative = inhibition [2] 25.6% | activity, negative = inhibition [3] 3.45% | Potency [4] > 20.6 µM

Cc1cc(SCCC(=O)O)nc2ccccc12
inactive: activity change, negative = inhibition [1] 0.423% | activity change, negative = inhibition [2] -5.26% | activity, negative = inhibition [3] 6.44% | Potency [4] > 20.6 µM

CCCCCC1CC(CC#CCN2CCOCC2)C(=O)O1 (centres undefined)
inactive: activity change, negative = inhibition [1] 9.22% | activity change, negative = inhibition [2] -1.87% | activity, negative = inhibition [3] -2.28% | Potency [4] > 20.6 µM

CCC1SC2=NC(C)=C(C(=O)OCCOC)C(c3ccc(C(=O)OC)cc3)N2C1=O (centres undefined)
inactive: activity change, negative = inhibition [1] 17.5% | activity change, negative = inhibition [2] 6.06% | activity, negative = inhibition [3] -2.24% | Potency [4] > 20.6 µM

C=C(C)Cn1c(-c2ccc(OC)cc2)nc2ccccc21
inactive: activity change, negative = inhibition [1] -23.2% | activity change, negative = inhibition [2] 3.93% | activity, negative = inhibition [3] 5.37% | Potency [4] > 20.6 µM

COC(=O)c1[nH]c2ccc(Cl)cc2c1NC(=O)C1CC1
inactive: activity change, negative = inhibition [1] -4.32% | activity change, negative = inhibition [2] -26.4% | activity, negative = inhibition [3] 1.62% | Potency [4] > 20.6 µM

Cc1cccc(-n2ncc3c(NCCN4CCOCC4)ncnc32)c1
inactive: activity change, negative = inhibition [1] 1.48% | activity change, negative = inhibition [2] 8.91% | activity, negative = inhibition [3] 4.97% | Potency [4] > 20.6 µM

C/C(=C\C(=O)O)CC(=O)O
inactive: activity change, negative = inhibition [1] -2.96% | activity change, negative = inhibition [2] -2% | activity, negative = inhibition [3] 7.83% | Potency [4] > 20.6 µM

COc1ccc(/C(O)=C2\C(=O)C(=O)N(Cc3ccco3)C2c2cc(OC)ccc2OC)cc1 (centres undefined)
inactive: activity change, negative = inhibition [1] 8.52% | activity change, negative = inhibition [2] -18% | activity, negative = inhibition [3] -17.9% | Potency [4] > 20.6 µM

CCOc1ccc(/C(O)=C2/C(=O)C(=O)N(c3nc(C)c(C)s3)C2c2ccco2)cc1 (centres undefined)
inactive: activity change, negative = inhibition [1] -13.5% | activity change, negative = inhibition [2] 20.9% | activity, negative = inhibition [3] -19% | Potency [4] > 20.6 µM

Cc1ccc(N(CC(=O)O)C2SC(=O)NC2=O)cc1 (centres undefined)
inactive: activity change, negative = inhibition [1] 12.3% | activity change, negative = inhibition [2] 0.868% | activity, negative = inhibition [3] 6.57% | Potency [4] > 20.6 µM

COc1cc(N2C(=O)CSC23C(=O)Nc2ccccc23)cc(OC)c1OC (centres undefined)
inactive: activity change, negative = inhibition [1] 14.9% | activity change, negative = inhibition [2] 18.9% | activity, negative = inhibition [3] -2.69% | Potency [4] > 20.6 µM

CCC1(C)Cc2c(sc3nc4n(c(=O)c23)CCS4)CO1 (centres undefined)
inactive: activity change, negative = inhibition [1] -20.5% | activity change, negative = inhibition [2] -16.6% | activity, negative = inhibition [3] -2.05% | Potency [4] > 20.6 µM
